The text below walks through data of ChEMBL document CHEMBL4513216, “Probing the Open Global Health Chemical Diversity Library for Multistage-Active Starting Points for Next-Generation Antimalarials” (ACS Infect Dis, 2020).

Structures are written as SMILES. The whole screen tested about 69,000 compounds, of which about 8,600 (12%) showed an effect of 50% or more. Many of the other results were omitted from the sample, so strong results are more common in it than they were.

The assay concerns Plasmodium berghei. The assay is described as follows: Screen against P. berghei liver stage (PbLuc), transformed with Luciferase, at 10uM. Type of assay: functional, HepG2. The conditions noted are these: tested at 10 uM.
Take `O=C(CCc1nc(Cl)n[nH]1)NC1CCCN(C2Cc3ccccc3C2)C1` (stereo not given): the INHIBITION stood at 35.1%.

For `C=C1C(C)(C)[C@@H]2CC[C@]1(C(=O)N1CCC(n3cc(CO)nn3)CC1)C2`, the INHIBITION is listed as 54.5%.

With `Cc1cccc(CN2CCS(=O)(=O)[C@@H]3CCN(S(C)(=O)=O)CC[C@@H]32)n1`, the INHIBITION is 39.3%.

In the case of `Cn1cc(C(=O)Nc2ccnc(Oc3ccccc3)c2)ccc1=O`, the INHIBITION is given as 16.8%.

In the case of `c1cnc2c(c1)cc([C@@H]1CCCO1)n2CCN1CCCCC1`, the INHIBITION came out at 38.8%.

As for `COc1ccc(-n2nc(C(C)=O)c(C(C)=O)c2C)cc1Cl`, the INHIBITION is given as -7.27%.

For `O=C(NCCn1cccn1)Nc1cc(C(=O)N2CCOCC2)ccc1Cl`, the INHIBITION was found to be 45.2%.

As for `CCN1CCC(CC(=O)NCCc2nc(C)cc(C)n2)CC1`, the INHIBITION is -26.1%.

`Cc1cc(-c2cnc(N(C)C)nc2C2CCCCN2C(=O)C2CC2)on1` (stereo not given): the INHIBITION was -11.59%.

Take `O=C(O)CNc1cc(-c2cc(C3CC3)ncn2)c2cc[nH]c2n1`: the INHIBITION is listed as 19.5%.

In the case of `CN(C)S(=O)(=O)N1C[C@H](Oc2cccnc2)[C@H]2OCCC[C@H]21`, the INHIBITION turned out to be 14.2%.

In the case of `O=C(NCC1CC1)C1CN(Cc2ccncc2)Cc2ccnn2C1` (stereo not given), the INHIBITION amounted to -2.35%.

On to `OC1CCN(c2ccnc3c(F)cc(Br)cc23)CC1`, for which the INHIBITION is on record as 16.6%.

Turning to `CCc1cc(=O)[nH]c2nnc(SCC(=O)N3CCC(C)CC3)n12`, the INHIBITION was 14.4%.

Take `Fc1ccc(CN2C[C@@H]3OCCN(CC4CCCO4)[C@@H]3C2)cc1` (stereo not given in full): the INHIBITION is reported as 68.4%.

With `c1ncn(Cc2cn3c(n2)CN(CC2CCCCC2)CC3)n1`, the INHIBITION amounted to -10.3%.

As to `O=C(NC1CC1)C1=CC2(CCN(CCO)CC2)c2ccccc21`, the INHIBITION is given as 28.4%.

With `O=C(Cn1nc2c(cc1=O)CSCC2)N[C@@H](Cc1ccccc1)C(=O)O`, the INHIBITION is listed as -5.51%.

Regarding `O=S1(=O)NC[C@H]2CCN(Cc3ccccc3)CC[C@H]21`, the INHIBITION is given as 12.7%.

`CSCC(CCO)NC(=O)Nc1cccc(Br)c1` (stereo not given): the INHIBITION turned out to be -4.94%.

Turning to `CCCn1c(C)c(CC(=O)NCC(N)=O)c2c1CC(C)(C)CC2=O`, the INHIBITION amounted to -13.3%.

For `CC(C)OCc1noc(C2CC=CC2)n1`, the INHIBITION was -20%.

`CCC(=O)N1CCC(c2nc(N3CCOCC3)ncc2S(C)(=O)=O)CC1`: the INHIBITION is listed as 36%.

In the case of `Cc1nn(C)c(C)c1C1COCCN1C(=O)c1cc(F)ccc1F` (stereo not given), the INHIBITION worked out at -2.19%.

In the case of `Cc1c(S(=O)(=O)NCC(C)Cn2cc(Cl)cn2)cnn1C` (stereo not given), the INHIBITION is recorded as 35.8%.

For the molecule `Cc1cc(CN(C)c2nc(-c3ccco3)nc3c2CCN(C)CC3)on1`, the INHIBITION came out at 30%.

Take `COc1cccc(-c2noc(CN3CCOCC3C)n2)c1` (stereo not given): the INHIBITION amounted to -7.35%.

On to `COCCN1CCC2(CCCN(c3ncccn3)C2)C1` (stereo not given), for which the INHIBITION is recorded as 48.3%.

Consider `O=C(c1cnccn1)N1CCc2onc(Cn3cccn3)c2C1`, for which the INHIBITION was 9.63%.

With `N#Cc1nccnc1N1CCC(C(O)c2cccs2)CC1` (stereo not given), the INHIBITION amounted to 42.4%.

For `O=C(CC1CC1)N1CCC2(CC1)CN(c1ncc(F)cn1)CCO2`, the INHIBITION came to 35.7%.

Regarding `CCCn1nc(C)c(C(=O)N[C@@H]2CC[C@@H](N3CCCC3)[C@@H]2O)c1C`, the INHIBITION came out at 1.65%.

`COc1ccc(C(=O)N2CCCC3(CCCC(=O)N3C)C2)cc1` (stereo not given): the INHIBITION is reported as 24.8%.

As for `Cn1cc(-c2ccc(C3CCCCN3Cc3cccnc3)cn2)cn1` (stereo not given), the INHIBITION was found to be 9.05%.

Take `O=C(c1ccc(N2CCCC2)nc1)N1CCCC(n2cncn2)C1` (stereo not given): the INHIBITION is on record as -29.5%.

Take `CN1CCNC(Cc2ccc(-c3ccncc3)cc2)C1=O` (stereo not given): the INHIBITION is given as 22%.

Regarding `Cc1ccc(N2CC[C@H]3CN(C(=O)c4ccn(C)n4)C[C@H]3C2)nn1`, the INHIBITION was 75.6%.

As for `CNc1cc(C)nc(C2CN(Cc3cncs3)CCO2)c1` (stereo not given), the INHIBITION was 11.1%.

As to `CNc1cc2c(nn1)CCN(C(=O)c1cccc3c1OCO3)C2`, the INHIBITION came out at -13.3%.

As to `Cn1c(-c2cc3n(n2)CCCN(CC(=O)O)C3)nc2ccccc21`, the INHIBITION is 57.1%.

For `CC(C)c1nnc2n1CCN(Cc1cccc3c1OCCO3)C2`, the INHIBITION is listed as -67.8%.

Turning to `CN(C)S(=O)(=O)c1ccc(-c2nc(C#N)c(NC3CC3)o2)o1`, the INHIBITION is recorded as 15.4%.

Take `Cc1cc(C(=O)N2CC[C@@]3(C[C@@H](NS(C)(=O)=O)CCO3)C2)no1`: the INHIBITION was 69.5%.

As for `Cc1ccc2c(CC(=O)N(C)CCN(C)C)c(C)[nH]c2c1C`, the INHIBITION is 50.75%.

With `CNC(=O)C1CCN(c2ncnc3c2CCN(C(=O)C2CC2)C3)C1` (stereo not given), the INHIBITION was 57.8%.

Consider `COc1ncccc1NC(=O)C1CC(=O)N(Cc2ccccn2)C1` (stereo not given), for which the INHIBITION was -8.69%.

For the molecule `CN1CCC(c2cccc(NCc3ccncc3)n2)CC1`, the INHIBITION is -2.09%.

Consider `Cc1nc(CNC(C)c2cccc(N3CCCC3=O)c2)cs1` (stereo not given), for which the INHIBITION stood at 22.7%.

Turning to `O=C(N1CCCC1)N1C[C@H]2CCC[C@@]2(COCc2ccccn2)C1`, the INHIBITION is given as 63.8%.

Consider `CCn1cc(CN2CCCCC2CCn2ccnc2C)cc1C#N` (stereo not given), for which the INHIBITION is 29.2%.
